Bioassay records deposited in PubChem BioAssay by National Center for Advancing Translational Sciences (NCATS).
VACV mCherry inh – qHTS for Stage-Specific Inhibitors of Vaccinia Orthopoxvirus: mCherry Reporter Primary qHTS. Vaccinia virus mCherry reporter infection, fluorescence. Potency, µM (titrated, usually from 36.5 µM), for the others: at the top dose activity change, negative = inhibition, actives largely listed as inhibitors. actives 0.63% (n = 310,000); calls by dose curve; tested in A549 cells; further: potency means the concentration at half of the fitted maximal effect; on the % scale 0 is the no-effect control and ±100 the full control effect; nearly all actives have a fitted effect of over 35% in size
AMA1-RON2 inh – qHTS for Inhibitors of AMA1-RON; Towards Development of Antimalarial Drug Lead: Primary Screen; Plasmodium falciparum AMA1 (3D7) - RON2 peptide interaction; AlphaScreen AMA1-biotinylated RON2 peptide binding; Potency, µM (doses to about 58.2 µM), for the others: at the top dose activity change, negative = inhibition, usual class: inhibitors; actives 0.2% (n = 360,000);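 further: potency means the concentration at half of the fitted maximal effect; 0% = vehicle wells and -100% = peptide control; nearly all actives have a fitted effect of over 45% in size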
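AMA1 (3D7) with his tag at 25 nM final met compounds first, then biotinylated RON2 peptide at 25 nM; detection used donor plus acceptor beads, 10 µg/mL apiece, read by AlphaScreen after 30 min at room temperature.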
Vaccinia Venus – qHTS for Stage-Specific Inhibitors of Vaccinia Orthopoxvirus: Venus Reporter Primary qHTS; actives 0.46% (n = 330,000); Vaccinia virus Venus reporter expression, fluorescence; Potency, µM (top dose mostly 36.5 µM), inactives show top-dose activity change, negative = inhibition, actives largely listed as inhibitors; calls by dose curve; tested in A549 cells; further: potency means the concentration at half of the fitted maximal effect; on the % scale 0 is the no-effect control and ±100 the full control effect; nearly all actives have a fitted effect of over 30% in size
SARS PLpro yeast-1 – qHTS of Yeast-based Assay for SARS-CoV PLP | S. cerevisiae expressing SARS-CoV PLpro, growth rescue | Potency, µM (highest dose often 32.9 µM), inactives show at the top dose activity, positive = growth rescue, hits mostly activators | actives 0.19% (n = 330,000) | AID 485353, 2010; calls by dose curve; further: potency means the concentration at half of the fitted maximal effect; 0% is about no effect; nearly all actives have a fitted effect of over 55% in size
AmpC inh detg – qHTS Inhibitors of AmpC Beta-Lactamase (assay with detergent) | P00811 | AID 485294, 2010 | AmpC hydrolysis of nitrocefin, absorbance 480 nm, 0.01% Triton | actives 0.041% (n = 370,000) | Potency, µM (series often up to 114 µM), without a hit: top-dose activity change, negative = inhibition, most hits filed as inhibitors;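 further: potency means the concentration at half of the fitted maximal effect; 0% = no-compound wells and -100% = no-enzyme wells; nearly all actives have a fitted effect of over 25% in size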
Target sequence (P00811 whole entry, looked up): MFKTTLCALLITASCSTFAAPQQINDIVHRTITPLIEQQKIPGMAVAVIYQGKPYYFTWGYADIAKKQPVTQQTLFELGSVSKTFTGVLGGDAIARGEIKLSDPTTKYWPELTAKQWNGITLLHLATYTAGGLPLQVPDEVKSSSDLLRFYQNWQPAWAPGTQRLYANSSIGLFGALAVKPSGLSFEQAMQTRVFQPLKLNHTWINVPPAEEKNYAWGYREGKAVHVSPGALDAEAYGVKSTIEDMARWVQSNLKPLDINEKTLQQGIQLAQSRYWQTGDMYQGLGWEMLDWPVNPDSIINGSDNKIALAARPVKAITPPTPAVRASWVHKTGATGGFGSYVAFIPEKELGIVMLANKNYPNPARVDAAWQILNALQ
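AmpC (5.3 nM in the dispensed reagent) in 20 mM phosphate pH 7.0 with 0.01% (detergent screen) or 0.0001% Triton X-100 was preincubated with compounds for 15 min at room temperature. Nitrocefin was then added from an 800 uM solution, and hydrolysis was followed at 480 nm.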
AmpC no deterg – qHTS Inhibitors of AmpC Beta-Lactamase (assay without detergent) | actives 0.52% (n = 330,000) | P00811 | AmpC nitrocefin hydrolysis, absorbance 480 nm, 0.0001% Triton | Potency, µM (top dose mostly 57.1 µM), inactives show at the top dose activity change, negative = inhibition, hits mostly inhibitors;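 further: potency means the concentration at half of the fitted maximal effect; plate controls were no compound for no effect and no enzyme for full effect; nearly all actives have a fitted effect of over 20% in size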
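20 mM phosphate pH 7.0 + 0.01% (detergent screen) or 0.0001% Triton X-100; 5.3 nM AmpC reagent; cpd preinc 15 min RT; nitrocefin (800 uM stock) to start; A480 q20 s × 4 min; Activity was normalised to no-enzyme and no-compound control wells.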
SARS PLpro yeast-2 – qHTS of Yeast-based Assay for SARS-CoV PLP: Hit Validation | actives 19% (n = 1,000) | calls only | shares compounds with SARS PLpro yeast-1 | yeast expressing SARS-CoV PLpro, growth phenotype rescue; call rule not given here
An asterisk follows results filed as active; i = inactive; u = inconclusive; x = no result shown; + = active, no number; [ ] = remark or other dose. The list is not random: actives were taken first. Their share in the collection is about 1.4%. Unless noted, the call rests on the fitted dose curve; in most records, active means well fitted curve in the direction sought with a large enough effect; inconclusive means small, poorly fitted or top-dose-only effect, or another doubt; inactive means no such curve, though single readings can be large; an effect the other way counts as inactive or inconclusive.

SMILES | VACV mCherry inh | AMA1-RON2 inh | Vaccinia Venus | SARS PLpro yeast-1 | AmpC inh detg | AmpC no deterg | SARS PLpro yeast-2
Oc1c(C(c2ccc(Cl)cc2)N2CCCC2)cc(Cl)c2cccnc12 (stereo not drawn) | 12.6µM* | -58.9% | u | x | -13.0% | -36.2% | i
CCOc1ccc(-n2ccc(=O)c(C(=O)Nc3ccc(S(=O)(=O)Nc4nccs4)cc3)n2)cc1 | x | -1.4% | x | -1.3% | -4.5% | -28.2% | x
COC(=O)c1cccc(C(=O)N2CCc3c(C(=O)OC)c(OCc4ccccn4)cc(=O)n3CC2)c1 | -6.1% | x | 4.9% | x | x | x | x
OC(CNCC1CCCO1)Cn1c2ccc(Cl)cc2c2cc(Cl)ccc21 (stereo not drawn) | x | -11.8% | x | -11.6% | 2.5% | 151.2% | x
O=C1CC(CC(=O)N2CC3CCCC2C3)(c2cccc(F)c2)C(=O)N1Cc1cccnc1 (stereo not drawn) | -8.8% | x | -1.4% | x | x | x | x
COc1ccccc1/C=C(\C#N)c1nc(-c2cc3ccccc3oc2=O)cs1 | -8.5% | x | 5.3% | x | 10.8% | x | x
O=C(CCNC(=O)c1ccccc1Cl)Nc1ccc(Cl)c(C(F)(F)F)c1 | -28.7% | 0.0% | -26.4% | 3.55µM* | 8.7% | 5.4% | i
O=C(N/N=C/C1CC=CCC1)c1ccc(Cl)cc1O (stereo not drawn) | -4.8% | 22.9% | -6.6% | 11.2µM* | 6.2% | -19.4% | i
CC(=O)N1CCC[C@H]1C(=O)NCC1Cc2cc(-c3cccc(OC(F)(F)F)c3)ccc2O1 (stereo partly drawn) | -0.6% | x | -25.2% | x | x | x | x
Cc1cccc(Nc2nc(N)nc(CCl)n2)c1 | u | 15.7% | u | -0.7% | -0.3% | -16.2% | x
Oc1c(C(Nc2ccccn2)c2cccnc2)cc(Cl)c2cccnc12 (stereo not drawn) | u | u | u | 2.51µM* | -3.8% | -24.6% | i
CCC(=O)NC(c1cccs1)c1cc([N+](=O)[O-])c2cccnc2c1O (stereo not drawn) | u | u | u | u | -14.3% | -29.9% | i
Cc1cc(C(=O)NN=C2CCCCC2)c2ccccc2n1 | -13.7% | 3.0% | -21.3% | 12.6µM* | -8.1% | -23.2% | i
Cc1ccc(N=C2NC(=O)/C(=C\c3cccs3)S2)cc1C | -18.9% | -29.5% | -10.0% | u | u | -28.0% | i
CCc1ccc(CNC(=O)CCCn2nc(C)n3ccnc3c2=O)cc1 | i | 17.9% | -2.2% | u | -12.0% | -16.5% | i
Cc1nnc(Sc2nc3ccccc3o2)c2ccccc12 | u | 17.4% | u | -11.3% | -0.1% | -29.2% | x
CC(=O)N(CCc1ccccc1C)Cc1cc2cc3c(cc2[nH]c1=O)OCO3 | x | -0.7% | -14.5% | 11.2µM* | 4.9% | -2.0% | i
CC(=O)NC(c1cccc([N+](=O)[O-])c1)c1ccc2cccnc2c1O (stereo not drawn) | u | -85.6% | u | 1.12µM* | 0.1% | 16.9% | i
O=C(COC(=O)c1ccc(S(=O)(=O)N2CCCCCC2)cc1)NCc1ccc(F)cc1 | -1.9% | 1.5% | -11.3% | u | -6.3% | -13.2% | +
CCOc1ccc(CCNC(=O)c2ccc(CS(=O)Cc3ccc(Cl)cc3)o2)cc1 (stereo not drawn) | -13.7% | 0.0% | -13.0% | u | 1.2% | 128.1% | i
Oc1c(C(Nc2cccc(C(F)(F)F)c2)c2cccnc2)ccc2cccnc12 (stereo not drawn) | -22.5% | -33.9% | -23.7% | u | -3.3% | -17.7% | i
COc1cc(OC)cc(-c2nc3ccccc3c(=O)n2OC(=O)c2ccccc2C)c1 | -18.9% | -0.4% | u | u | -15.2% | -16.4% | +
Cc1cc(C)nc(S[C@H]2C[C@@H](C(=O)N3CCN(c4ccccc4F)CC3)N(Cc3ccccc3F)C2)n1 | -8.1% | x | 0.0% | x | x | x | x
